From PubChem BioAssay AID1159580 (chemical genetic matrix, 2015)
Out of some 5,500 compounds screened, about 2,000 (36%) were called active. Not shown: some 18% with an inconclusive outcome. Rule as the data show it: active = normalized growth mostly below about 0.91 (no sharp cut-off); inconclusive = no clear call, values can overlap the other calls; inactive = mostly above about 0.92. The list shows a part of the results.

Assay: chemical genetic growth profiling, strain panel (AID 1159580);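 also: tested at 20 µM; growth read once vehicle control cultures reached saturation at 30 °C; 1 = growth at the plate median or of vehicle wells; lower values mean less growth of the strain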
Conditions: S. cerevisiae deletion strains, growth OD
[1] = locus YDL101C, strain DUN1, hits give low values
[2] = locus YHR030C, strain SLT2, hits give low values

Measured: normalized growth

Clc1cc(Cl)cc(C=NCc2ccccc2)c1
inactive: locus YAR019C, strain CDC15, hits give low values 0.958 | locus YBL105C, strain PKC1, hits give low values 0.946 | locus YBR135W, strain CKS1, hits give low values 0.961 | locus YBR136W, strain MEC1, hits give low values 0.957 | locus YBR160W, strain CDC28, hits give low values 0.955 | locus YDL017W, strain CDC7, hits give low values 0.951 | locus YDL028C, strain MPS1, hits give low values 0.958 | [1] 0.964 | locus YDL108W, strain KIN28, hits give low values 0.964 | locus YDL132W, strain cdc53, hits give low values 0.959 | locus YDR052C, strain DBF4, hits give low values 0.957 | locus YDR054C, strain cdc34, hits give low values 0.95 | locus YDR226W, strain ADK1, hits give low values 0.957 | locus YFL009W, strain cdc4, hits give low values 0.961 | locus YFL029C, strain CAK1, hits give low values 0.961 | locus YFR003C, strain YPI1, hits give low values 0.95 | locus YFR028C, strain CDC14, hits give low values 0.967 | locus YGR052W, strain FMP48, hits give low values 0.627 | locus YHR082C, strain KSP1, hits give low values 0.616 | locus YHR205W, strain SCH9, hits give low values 0.621 | locus YIL147C, strain SLN1, hits give low values 0.947 | locus YJL128C, strain PBS2, hits give low values 0.93 | locus YJR016C, strain ILV3, hits give low values 0.961 | locus YKL193C, strain SDS22, hits give low values 0.956 | locus YMR001C, strain CDC5, hits give low values 0.947 | locus YMR277W, strain FCP1, hits give low values 0.966 | locus YNL006W, strain LST8, hits give low values 0.95 | locus YNL161W, strain CBK1, hits give low values 0.95 | locus YNL207W, strain RIO2, hits give low values 0.963 | locus YNL222W, strain SSU72, hits give low values 0.963 | locus YOL078W, strain AVO1, hits give low values 0.965 | locus YOR119C, strain RIO1, hits give low values 0.744 | locus YOR329C, strain SCD5, hits give low values 0.946 | locus YPL209C, strain IPL1, hits give low values 0.957 | locus YPR025C, strain CCL1, hits give low values 0.953 | locus YPR106W, strain ISR1, hits give low values 0.959 | locus YPR111W, strain DBF20, hits give low values 0.957 | strain NNK1, hits give low values 0.959 | strain TSCII, hits give low values 0.954
active: locus YDL214C, strain PRR2, hits give low values 0.665 | locus YDR477W, strain SNF1, hits give low values 0.621 | locus YER123W, strain YCK3, hits give low values 0.364 | locus YER133W, strain GLC7, hits give low values 0.625 | locus YFR019W, strain FAB1, hits give low values 0.501 | locus YGR040W, strain KSS1, hits give low values 0.681 | locus YGR092W, strain DBF2, hits give low values 0.222 | [2] 0.322 | locus YHR079C, strain IRE1, hits give low values 0.27 | locus YJL095W, strain BCK1, hits give low values 0.375 | locus YJL157C, strain FAR1, hits give low values 0.458 | locus YJR066W, strain TOR1 (second series), hits give low values 0.585 | locus YJR066W, strain TOR1, hits give low values 0.433 | locus YKL048C, strain ELM1, hits give low values 0.722 | locus YKL067W, strain YNK1, hits give low values 0.58 | locus YKL101W, strain HSL1, hits give low values 0.692 | locus YKL203C, strain TOR2, hits give low values 0.691 | locus YLR113W, strain HOG1, hits give low values 0.375 | locus YLR133W, strain CKI1, hits give low values 0.525 | locus YLR403W, strain SFP1, hits give low values 0.479 | locus YML070W, strain DAK1, hits give low values 0.428 | locus YMR205C, strain PFK2 (second series), hits give low values 0.652 | locus YNL020C, strain ARK1, hits give low values 0.452 | locus YNL183C, strain NPR1, hits give low values 0.549 | locus YNL307C, strain MCK1 (second series), hits give low values 0.489 | locus YOL136C, strain PFK27, hits give low values 0.328 | locus YOR061W, strain CKA2, hits give low values 0.441 | locus YOR231W, strain MKK1, hits give low values 0.364 | locus YPL031C, strain PHO85, hits give low values 0.589 | locus YPL153C, strain RAD53, hits give low values 0.534 | locus YPL204W, strain HRR25, hits give low values 0.489 | locus YPL256C, strain CLN2, hits give low values 0.303

O=C1c2ccccc2C2(c3ccccc3)NCCN12 (stereo not drawn)
inactive: locus YAL013W, strain DEP1, hits give low values 1 | locus YBR229C, strain ROT2, hits give low values 1.01 | locus YCL061C, strain MRC1, hits give low values 0.987 | [1] 0.982 | locus YDR150W, strain NUM1, hits give low values 0.989 | locus YEL061C, strain CIN8, hits give low values 1.02 | locus YGR078C, strain PAC10, hits give low values 1.01 | [2] 0.972 | locus YHR087W, strain rtc3, hits give low values 0.993 | locus YJL187C, strain SWE1, hits give low values 0.997 | locus YJR043C, strain POL32, hits give low values 0.956 | locus YJR075W, strain HOC1, hits give low values 1.01 | locus YLR039C, strain RIC1, hits give low values 0.976 | locus YLR058C, strain SHM2 (second series), hits give low values 0.997 | locus YLR085C, strain ARP6, hits give low values 1.04 | locus YLR262C, strain YPT6, hits give low values 0.968 | locus YML094W, strain GIM5, hits give low values 1.04 | locus YMR219W, strain ESC1, hits give low values 1 | locus YMR263W, strain SAP30, hits give low values 1.01 | locus YNL128W, strain TEP1, hits give low values 0.983 | locus YNL153C, strain GIM3, hits give low values 1.01 | locus YNL298W, strain CLA4 (second series), hits give low values 0.995 | locus YNL322C, strain KRE1, hits give low values 0.996 | locus YNR030W, strain Alg12, hits give low values 0.982 | locus YPL055C, strain LGE1, hits give low values 1.04 | locus YPL241C, strain CIN2, hits give low values 1.02 | locus YPR135W, strain CTF4, hits give low values 0.957
